ALOX12 inh – blocks human arachidonate 12S-lipoxygenase; P18054; purified 12hLO, xylenol orange hydroperoxide absorbance; Potency, µM (series often up to 108 µM), without a hit: top-dose activity change, negative = inhibition, hits mostly inhibitors; 580,000 compounds, 1.1% hits; AID 1671190; further: potency means the concentration at half of the fitted maximal effect; on the % scale 0 is the no-effect control and ±100 the full control effect
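Hydroperoxide product was detected by ferrous iron/xylenol orange as the 573 to 405 nm absorbance ratio. Arachidonic acid at 40 uM (final) was turned over for 30 min at room temperature by 150 nM human 12hLO, pH 7.0 Hepes buffer, after 15 min compound preincubation.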
PI5P4Ka inh – blocks human PI5P4K alpha kinase activity | AID 652105 | max response, % | 330,000 compounds, 1.2% hits | PI5P4Kalpha enzyme, ADP-Glo luminescence, 60 min; active compounds read low | P48426; active means max response of -50% or lower; inconclusive means between -30% and -50%; inactive means -30% or higher; further: value at the top dose of about 77 µM; on the % scale 0 is the no-effect control and ±100 the full control effect
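Controls without substrate or without enzyme flank wells where PI5P4Kalpha converts substrate using 5 microM ATP (final). Incubation lasts 60 minutes at room temperature; ADP formed is read by ADP-Glo luminescence.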
POLH inh – inhibitors of human DNA polymerase eta | Q9Y253 | recombinant Pol eta, fluorescent DNA replication assay | Potency, µM (titrated, usually from 114 µM), for inactives: top-dose activity change, negative = inhibition, hits mostly inhibitors | 390,000 compounds, 1.2% hits; further: potency means the concentration at half of the fitted maximal effect; on the % scale 0 is the no-effect control and ±100 the full control effect
Target sequence (Q9Y253 whole entry, looked up): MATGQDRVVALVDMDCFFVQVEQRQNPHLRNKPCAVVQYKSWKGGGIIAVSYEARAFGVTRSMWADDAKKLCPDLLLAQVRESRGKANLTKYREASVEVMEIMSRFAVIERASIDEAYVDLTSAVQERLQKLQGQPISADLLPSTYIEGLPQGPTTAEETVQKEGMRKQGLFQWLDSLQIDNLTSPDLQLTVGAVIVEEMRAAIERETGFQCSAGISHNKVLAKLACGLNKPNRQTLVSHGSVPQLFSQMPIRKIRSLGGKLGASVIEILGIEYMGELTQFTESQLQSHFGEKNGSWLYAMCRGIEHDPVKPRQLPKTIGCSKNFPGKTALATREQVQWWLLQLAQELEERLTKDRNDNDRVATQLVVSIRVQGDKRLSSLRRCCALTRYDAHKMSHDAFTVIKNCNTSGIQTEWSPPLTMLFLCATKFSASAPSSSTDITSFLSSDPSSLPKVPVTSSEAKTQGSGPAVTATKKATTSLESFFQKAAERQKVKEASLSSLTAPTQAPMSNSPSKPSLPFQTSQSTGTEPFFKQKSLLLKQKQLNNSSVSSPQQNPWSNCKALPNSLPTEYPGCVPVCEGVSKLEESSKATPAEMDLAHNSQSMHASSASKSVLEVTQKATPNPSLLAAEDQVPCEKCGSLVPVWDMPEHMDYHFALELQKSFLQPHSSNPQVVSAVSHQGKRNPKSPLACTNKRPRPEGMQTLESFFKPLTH
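Fluorescent replication assay: 50 nM final substrate added after a 15 min room-temperature compound preincubation with 10 nM enzyme. Signal taken at 0 min and again at 10 min.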
Pol kappa inh – inhibitors of human DNA polymerase kappa | Q9UBT6 | purified Pol kappa, fluorescent DNA synthesis assay, 10 min | Potency, µM (highest dose often 107 µM), inactives show top-dose activity, negative = inhibition, hits mostly inhibitors | 400,000 compounds, 0.53% hits | AID 588579; further: potency means the concentration at half of the fitted maximal effect; on the % scale 0 is the no-effect control and ±100 the full control effect
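50 nM final substrate added after 15 min RT preincubation of 10 nM Pol kappa with compound; fluorescence read at 0 and 10 min.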
POLI inh – DNA polymerase iota (human) inhibition. Q9UNA4. Pol iota fluorescent replication assay, 10 min. Potency, µM (top dose mostly 115 µM), inactives show at the highest dose activity, negative = inhibition, usual class: inhibitors. 390,000 compounds, 1% hits. AID 588590; further: potency means the concentration at half of the fitted maximal effect
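Pol iota at 10 nM preincubated 15 min with compounds at room temperature; reaction started with fluorescent substrate, 50 nM final. Fluorescence read kinetically at 0 and 10 min; buffer-only wells as negative control.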
POLB inh – DNA polymerase beta (human) inhibition; 340,000 compounds, 1.3% hits; P06746; Pol beta primer extension/strand displacement, fluorescence kinetic; AID 485314; Potency, µM (doses to about 114 µM), for inactives: top-dose activity change, negative = inhibition, most hits filed as inhibitors; further: potency means the concentration at half of the fitted maximal effect; on the % scale 0 is the no-effect control and ±100 the full control effect
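Human Pol beta at 10 nM; strand-displacement substrate 50 nM final. Compound exposure 15 min at room temperature before start, reaction 10 min at room temperature.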
* = called active by the depositor; ? = inconclusive; nt = no result given; [ ] = another dose, or the depositor's remark. Only some compounds are listed: those with a hit (about 2.9% of all), similar ones and a draw of the others. Unless noted, the call rests on the fitted dose curve; in most records, active means well fitted inhibition curve with a large enough effect; inconclusive means small, poorly fitted or top-dose-only effect, or another doubt; inactive means no such curve, though single readings can be large or run the other way.

SMILES	ALOX12 inh	PI5P4Ka inh	POLH inh	Pol kappa inh	POLI inh	POLB inh
CCCCNC(=S)NNC(=O)c1csc(CC)c1	0%	1	-9%	5%	23%	17%
CCOc1cc(/C=C/C(=O)c2cccc(Cl)c2)cc(Cl)c1O	5.6µM*	nt	nt	nt	nt	nt
Cc1nc(CN2CCN(CCOc3ccc(Cl)cc3)CC2)no1	9%	nt	nt	nt	nt	nt
COc1cc2nc(N3CCCN(C)CC3)nc(Nc3ccncc3)c2cc1OC	nt	nt	nt	-18%	20µM*	nt
COCCN1CCNc2nc(CNc3ccon3)n(Cc3ccccc3)c2C1=O	47%[176 µM]	nt	nt	nt	nt	nt
CCC1(c2ccc(NC(=O)c3ccc4c(c3)OCO4)cc2)CCC(=O)NC1=O (centres undefined)	-28%	nt	nt	nt	nt	nt
Cc1nc2c(nnn2Cc2ccccc2Cl)c(=O)[nH]1	10%	3	-15%	3%	-4%	12%
Cc1cc(/C=C(/C#N)c2ccccn2)c(C)n1C1CC1	11µM*	nt	nt	nt	nt	nt
COc1ccc(S(=O)(=O)NC[C@H]2O[C@@H](CO)[C@@H](O)[C@H]2N2CCN(c3ccccn3)CC2)cc1	0%	nt	nt	nt	nt	nt
O=C1NC(=S)SC1=Cc1ccccc1C(=O)O	?	-78*	nt	nt	nt	nt
NC1CCc2nn(CC(=O)NCc3ccc4c(c3)OCO4)c(=O)n2CC1 (centres undefined)	50µM*	nt	nt	nt	nt	nt
NS(=O)(=O)c1ccc(CCNC(=O)CSc2ccccc2)cc1	0%	8	-1%	-5%	-1%	-2%
O=C(O)CCNC(=O)C(F)(F)C(F)(F)C(F)(F)C(F)(F)C(F)(F)C(F)(F)F	11µM*	nt	nt	nt	nt	nt
COc1ccc(NS(=O)(=O)c2ccc(N)c(C(=O)O)c2)cc1	?	6	2%	-1%	1%	-1%
COC(=O)C1=C(C)N(c2cccc(C)c2)C(=S)NC1c1ccc(C)s1 (centres undefined)	35µM*	nt	nt	nt	nt	nt
Cc1cc(C(=O)N/N=C/c2cc(N=Nc3ccccc3)ccc2O)n[nH]1	nt	-26	-7%	-3%	2%	25µM*
CSc1ccccc1NC(=O)c1ccc(CSc2ccccc2)cc1	-1%	nt	nt	nt	nt	nt
COc1ccc(NC(=O)Nc2cccs2)cc1Cl	40µM*	-12	-15%	-12%	-18%	0%
COC(=O)c1cn(-c2ccccc2)nc1C(=O)OC	0%	nt	1%	-3%	-6%	40%
Cc1cccc(/C=C/C(=O)c2cc3cc(Cl)ccc3oc2=O)c1	-64%	nt	nt	nt	nt	nt
CCOCCOC(=O)COc1ccc2c(=O)c(-c3ccc(OC)c(OC)c3)c(C(F)(F)F)oc2c1	14%	nt	nt	nt	nt	nt
O=C(NN=C1c2ccccc2-c2ccccc21)c1ccccc1Br	25%	nt	-5%	-4%	?	0.28µM*
CCC(/C=C1\Sc2ccc(OC)cc2N1CC)=C\c1sc2ccc(OC)cc2[n+]1CCCS(=O)(=O)[O-]	-8%	?	?	23%[60.1 µM]	121%	8.9µM*
O=C(O)c1ccc(COc2ccccc2[N+](=O)[O-])o1	-23%	1	13µM*	-9%	0%	?
CC1CCCCC1NS(=O)(=O)c1ccc(S(=O)(=O)NCc2ccncc2)cc1 (centres undefined)	nt	nt	-9%	0%	?	71µM*
SMILES	ALOX12 inh	PI5P4Ka inh	POLH inh	Pol kappa inh	POLI inh	POLB inh
COc1ccc(CCNC(=S)NC(=O)c2cccc([N+](=O)[O-])c2)cc1OC	35µM*	-3	-13%	-11%	13%	-26%
CC1(C)Cc2c(C#N)c(N3CCN(C(=O)c4ccccc4Cl)CC3)nc(-c3ccco3)c2CS1	8%	-85*	10µM*	79µM*	?	20µM*
CCn1cc(-c2cc(C(=O)O)c3ccccc3n2)cn1	-6%	6	-8%	4%	-7%	4%
OCC1OC(Oc2cccc3ccccc23)C(O)C(O)C1O (centres undefined)	0%	-7	-15%	1%	45%	10%
COc1ccccc1/C=N/NC(=O)CCC(=O)Nc1cccc(Cl)c1C	-31%	nt	nt	nt	nt	nt
COCCn1c(C)cc(C(=O)COC(=O)c2c(C)nn(Cc3ccc(C)cc3)c2Cl)c1C	-13%	nt	nt	nt	nt	nt

Compound activity: PubChem BioAssay, National Center for Advancing Translational Sciences (NCATS)
